In PubChem BioAssay (NCATS):
Records with an inconclusive call do not appear. The source made the active and inactive calls. Calls follow the shape of the dose curve; as a rule, active = well fitted curve in the direction sought with a large enough effect; inconclusive = small, poorly fitted or top-dose-only effect, or another doubt; inactive = no such curve, though single readings can be large; an effect the other way counts as inactive or inconclusive.

Tests used:
[1] = biological target: Aldehyde dehydrogenase, mitochondrial (Homo sapiens) (UniProt P05091); assay: qHTS for Inhibitors of the Aldehyde Dehydrogenase Family (ALDH2) Primary screen (AID 2061308);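 also: plate controls were vehicle for no effect and reference inhibitor for full effect; nearly all actives have a fitted effect of over 55% in size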
[2] = biological target: Retinaldehyde dehydrogenase 3 (Homo sapiens) (UniProt P47895); assay: qHTS for Inhibitors of the Aldehyde Dehydrogenase Family (ALDH1A3) Primary screen (AID 2061315);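 also: plate controls were DMSO vehicle for no effect and reference inhibitor for full effect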
[3] = BET inhibitor-based combinations targeting novel dependencies in MECOM-rearranged (r) AML: SET-2 cell line (AID 2202231); settings: SET-2 AML cells viability, CellTiter-Glo luminescence, 48 h; viability: active compounds read low, concentration not given here; also: nearly all actives have a fitted effect of over 35% in size; also: potency is read from the fitted curve at half-maximal effect;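 as to viability: plate controls were DMSO treated cells for no effect and wells without cells for full effect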
Method in brief: (§1)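 Readout: CellTiter-Glo luminescence. Exposure: 48 h, 11 concentrations, 500 cells/well. Metric: AUC and within-line Z-AUC after DMSO/empty-well normalization.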

[4] = BET inhibitor-based combinations targeting novel dependencies in MECOM-rearranged (r) AML: OCI-AML3 cell line (AID 2202232); settings: Potency: OCI-AML3 viability; also: nearly all actives have a fitted effect of over 35% in size; also: potency is read from the fitted curve at half-maximal effect
Method in brief: as §1

[5] = BET inhibitor-based combinations targeting novel dependencies in MECOM-rearranged (r) AML: MV-4-11 cell line (AID 2202233); also: nearly all actives have a fitted effect of over 45% in size; also: potency is read from the fitted curve at half-maximal effect
Method in brief: (§2)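 Seeding density was 500 cells/well, and drug exposure lasted 48 hr under standard culture conditions. Read-out used CellTiter-Glo reagent with a 15 min room-temperature incubation before luminescence measurement; AUC and Z-AUC summarize the normalized responses.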

[6] = BET inhibitor-based combinations targeting novel dependencies in MECOM-rearranged (r) AML: AML-194 cell line (AID 2202237; also: nearly all actives have a fitted effect of over 40% in size; also: potency is read from the fitted curve at half-maximal effect)
Method in brief: as §1

[7] = biological target: Retinaldehyde dehydrogenase 3 (Homo sapiens) (UniProt P47895); assay: qHTS for Inhibitors of the Aldehyde Dehydrogenase Family (ALDH1A3) Confirmatory screens (AID 2061311); also: potency is read from the fitted curve at half-maximal effect; nearly all actives have a fitted effect of over 60% in size
[8] = biological target: Aldehyde dehydrogenase 1A1 (Homo sapiens) (UniProt P00352); assay: qHTS for Inhibitors of the Aldehyde Dehydrogenase Family (ALDH1A1) Confirmatory screens (AID 2061316); also: potency is read from the fitted curve at half-maximal effect; nearly all actives have a fitted effect of over 65% in size
[9] = BET inhibitor-based combinations targeting novel dependencies in MECOM-rearranged (r) AML: HNT-34 cell line (AID 2202234); also: nearly all actives have a fitted effect of over 35% in size; also: potency is read from the fitted curve at half-maximal effect
Method in brief: as §2

[10] = BET inhibitor-based combinations targeting novel dependencies in MECOM-rearranged (r) AML: AML-191 cell line (AID 2202236; also: nearly all actives have a fitted effect of over 35% in size; also: potency is read from the fitted curve at half-maximal effect)
Method in brief: as §1

[11] = BET inhibitor-based combinations targeting novel dependencies in MECOM-rearranged (r) AML: UCSD-AML1 cell line (AID 2202235); also: nearly all actives have a fitted effect of over 40% in size; also: potency is read from the fitted curve at half-maximal effect
Method in brief: as §2

[12] = biological target: Retinal dehydrogenase 2 (Homo sapiens) (UniProt O94788); assay: qHTS for Inhibitors of the Aldehyde Dehydrogenase Family (ALDH1A2) Confirmation screens (AID 2061314); also: potency is read from the fitted curve at half-maximal effect; nearly all actives have a fitted effect of over 65% in size

CO[C@H]1[C@H](O)[C@H](O[C@H]2CC[C@]3(C)C4CC[C@]5(C)[C@H](C6=CC(=O)OC6)CC[C@]5(O)C4CC[C@@H]3C2)O[C@@H](C)[C@@H]1O (some centres undefined)
inactive: Potency [1] | Potency [2]

COC1CC(OC2CCC3(C=O)C(CCC4C3CCC3(C)C(C5=CC(=O)OC5)CCC43O)C2)OC(C)C1OC1OC(CO)C(O)C(O)C1O (centres undefined)
inactive: Potency [1] | Potency [2]

COC[C@H]1OC(=O)c2coc3c2[C@@]1(C)C1=C(C3=O)[C@@H]2CC[C@H](O)[C@@]2(C)C[C@H]1OC(C)=O
active: Potency [3] 18600 nM | Potency [4] 10500 nM | Potency [5] 5900 nM | Potency [6] 8330 nM

COc1cccc(CNc2ccc(S(=O)(=O)Nc3nc(C)c(C)s3)cc2)c1O
active: Potency [7] 12700 nM | Potency [8] 10100 nM

Cn1c(CCCCCCC(=O)NO)nc2cc(N(CCCl)CCCl)ccc21
active: Potency [3] 2630 nM | Potency [4] 2350 nM | Potency [9] 2950 nM | Potency [10] 2630 nM | Potency [6] 2950 nM

CC(C)C[C@H](CN)CC(=O)O
inactive: viability [3] 113% | Potency [4] | Potency [5] | Potency [9] | Potency [11] | Potency [10] | Potency [6]

COc1ccc(-n2c(C)cc(-c3nnc4n3CCCCC4)c2C)cc1
inactive: Potency [2]
active: Potency [7] 10100 nM | Potency [12] 12700 nM | Potency [8] 12700 nM

CC(C)[C@]12O[C@H]1[C@@H]1O[C@@]13[C@@]1(C)CCC4=C(COC4=O)[C@@H]1C[C@@H]1O[C@@]13C2=O
active: Potency [3] 83.3 nM | Potency [4] 59 nM | Potency [9] 166 nM | Potency [11] 74.2 nM | Potency [10] 83.3 nM

C[C@@H](C1CC[C@@]2(O)C3=CC(=O)[C@@H]4C[C@@H](O)[C@@H](O)C[C@]4(C)[C@H]3CC[C@]12C)[C@H](O)CCC(C)(C)O (some centres undefined)
inactive: viability [3] 104% | Potency [4] | Potency [11] | Potency [10]

N#CC(O[C@@H]1O[C@H](CO[C@@H]2O[C@H](CO)[C@@H](O)[C@H](O)[C@H]2O)[C@@H](O)[C@H](O)[C@H]1O)c1ccccc1 (some centres undefined)
inactive: viability [3] 93.9% | Potency [4] | Potency [5] | Potency [9] | Potency [10]

CC(=O)O[C@H]1C(=O)[C@]2(C)C(O)C[C@H]3OC[C@@]3(OC(C)=O)[C@H]2[C@H](OC(=O)c2ccccc2)[C@]2(O)C[C@H](O)C(C)=C1C2(C)C (some centres undefined)
inactive: Potency [1] | Potency [2]

CC(C)[C@H]1C(=O)N[C@H](CO)Cc2c[nH]c3cccc(c23)N1C
active: Potency [5] 1150 nM

O=C(O)CNC(=O)C1C(=O)N(C2CCCCC2)C(=O)N(C2CCCCC2)C1=O
inactive: Potency [4] | Potency [9] | Potency [11] | Potency [6]

C[C@@H]1O[C@@H](O[C@@H]2C=C3CC[C@@H]4[C@H](CC[C@]5(C)[C@@H](c6ccc(=O)oc6)CC[C@]45O)[C@@]3(C)CC2)[C@H](O)[C@H](O)[C@H]1O
active: Potency [4] 14.8 nM | Potency [5] 29.5 nM | Potency [9] 14.8 nM | Potency [10] 18.6 nM | Potency [6] 14.8 nM

Cc1c(N)nc([C@H](CC(N)=O)NC[C@@H](N)C(N)=O)nc1C(=O)N[C@H](C(=O)N[C@@H](C)[C@H](O)[C@@H](C)C(=O)N[C@@H](C(=O)NCCc1nc(-c2nc(C(=O)NCCC[S+](C)C)cs2)cs1)[C@@H](C)O)C(O[C@H]1O[C@H](CO)[C@H](O)[C@@H](O)[C@H]1O[C@H]1O[C@H](CO)[C@@H](O)[C@H](OC(N)=O)[C@@H]1O)c1cnc[nH]1 (some centres undefined)
inactive: viability [3] 100% | Potency [11] | Potency [10] | Potency [6]
active: Potency [5] 4560 nM | Potency [9] 8110 nM

Cc1[nH]ncc1-c1cc2nc([C@@H]3CC4CCN3CC4)[nH]c(=O)c2s1
active: Potency [4] 9340 nM | Potency [5] 3320 nM | Potency [9] 9340 nM | Potency [11] 9340 nM | Potency [10] 8330 nM | Potency [6] 9340 nM

O=C(Nc1ccncc1)C(=O)c1cn(Cc2ccc(Cl)cc2)c2ccccc12
active: Potency [4] 417 nM | Potency [5] 296 nM | Potency [11] 332 nM

CN1C(=O)COc2c(C(=O)NC3CN4CCC3CC4)cc(Cl)cc21 (centres undefined)
inactive: viability [3] 95.7% | Potency [5] | Potency [11]

CO[C@H]1CCC(O[C@H]2C[C@H]([C@]3(C)CC[C@]4(C[C@H](O)[C@@H](C)[C@@H]([C@@H](C)/C=C(\C)C(=O)[C@H](C)C[C@H](C)C(=O)O)O4)O3)O[C@]3(O[C@@H]([C@H]4O[C@@](O)(CO)[C@H](C)C[C@@H]4C)C[C@@H]3C)[C@@H]2C)O[C@@H]1C (some centres undefined)
active: Potency [4] 235 nM | Potency [5] 372 nM | Potency [11] 2630 nM | Potency [6] 263 nM
